This note sets out measurements from PubChem BioAssay (Tox21).

Molecules are shown by their SMILES. Records with an inconclusive call do not appear. Activity calls are given as the source filed them. Calls follow the shape of the dose curve; as a rule, active = well fitted cell-killing curve with a large enough effect in the repeat runs; inconclusive = weak or mixed curves; inactive = flat fitted curve, though single readings scatter.
% is scaled to controls: 0 for no effect and ±100 for the full control effect; potency is read from the fitted curve at half-maximal effect.

A short description of the experiment: qHTS RealTime-Glo MT Cell Viability Assay in HepG2 cells - 32 hour (AID 1224877). Also: nearly all actives have a fitted effect of over 55% in size. The note with it: RealTime-Glo luminescence; series mostly up to 76.8 µM; activity change, negative = cytotoxic: at the top concentration. From the text:
U.S. Tox21 Program National Center for Advancing Translational Sciences [NCATS] NIH Chemical Genomics Center [NCGC] U.S. Environmental Protection Agency [EPA] National Institutes of Environmental Health Sciences [NIEHS] National Toxicology Program [NTP] U.S. Food and Drug Administration [FDA] Tox21 Assay Overview: Measure of cell viability is critical in the cell-base assay. Analysis of cell viability is necessary for the characterization of cell responses to cytotoxic drugs and environmental stress. A RealTime-Glo MT Cell Viability Assay to monitor cell viability in real time of continues cell culture during 40 hours of compound treatment was used to screen Tox21 10K library compounds in HepG2 cells. The RealTime-Glo MT Cell Viability Assay is a nonlytic, homogeneous, bioluminescent method to measure cell viability in real time using a simple, plate-based method. The assay involves adding NanoLuc luciferase and a cell-permeant prosubstrate to cells in culture. Viable cells reduce the proprietary prosubstrate to generate a substrate for NanoLuc luciferase. This substrate diffuses from cells into the surrounding culture medium, where it is rapidly used by the NanoLuc Enzyme to produce a luminescent signal. The signal correlates with the number of viable cells, making the assay well suited for cytotoxicity studies.
Tox21 Assay Protocol Summary: The mixture of HepG2 cell suspension and reagents were dispensed at 600cells/6 ul/well in 1536-well tissue culture treated black solid bottom plates using a Multidrop dispenser. After the assay plates were incubated at a 37 C/5% CO2 incubator for 5 hours, 23 nL of compounds dissolved in DMSO, positive and negative controls was transferred to the assay plate by a pintool work station. The plates were incubated at 37 C for 40 hours. The luminescence intensity were measured at 0h, 8h, 16h, 24h, 32h and 40h time points using ViewLux plate reader during compound treatment.
On to `Clc1ccc(C(c2ccc(Cl)cc2)C(Cl)(Cl)Cl)cc1`, for which the Potency entry was “inactive”.
For the compound `CC(=[OH+])/C=C(/C)[O-].CC(=[OH+])/C=C(\C)[O-].CC(=[OH+])/C=C(\C)[O-].[Fe]`, the “activity change, negative = cytotoxic” value is -0.44% (inactive).
Regarding `CC(=O)C(Cl)(Cl)Cl`, the “activity change, negative = cytotoxic” value was -12.5% (inactive).
Still for that read-out and setting: for `ClC(Cl)=C(Cl)Cl` the value was 0.327% (inactive).
Consider `COC12CC[C@@]3(C[C@@H]1C(C)(O)C(C)(C)C)[C@H]1Cc4ccc(O)c5c4[C@@]3(CCN1CC1CC1)[C@H]2O5` (stereo not given in full), for which the Potency was 48.6 µM (active).
Take `O=C1c2ccccc2C(=O)C1C(=O)C(c1ccccc1)c1ccc(Cl)cc1` (stereo not given): the “activity change, negative = cytotoxic” value was -18.5% (inactive).
Turning to `CN(CCCC(O)c1cccnc1)N=O` (stereo not given), the “activity change, negative = cytotoxic” value is 5.63% (inactive).
Still for that read-out and setting: for `ClC1=C(Cl)[C@]2(Cl)[C@H]3[C@H]([C@H]4C=C[C@H]3C4)[C@@]1(Cl)C2(Cl)Cl` the value was -7.2% (inactive).
On the same count and under the same terms, as for `CC(C)[C@H](C(=O)OC(C#N)c1cccc(Oc2ccccc2)c1)c1ccc(OC(F)F)cc1` (stereo not given in full), the figure is -7.95% (inactive); as for `Nc1ccc(Cl)cc1C(=O)c1ccccc1`, -4.44% (inactive).
Take `O=C(Cl)c1ccc(Cl)cc1`: the “activity change, negative = cytotoxic” value was 8.69% (inactive).
`CCCCCCCCCCCCCCC(Br)C(=O)O` (stereo not given): the “activity change, negative = cytotoxic” value was -24.7% (inactive).
Turning to `CCN(CC)C(=S)[S-].CCN(CC)C(=S)[S-].[Zn+2]`, the Potency is 13.7 µM (active).
Regarding `COc1ccc(OC)c(CC(C)N)c1` (stereo not given), the “activity change, negative = cytotoxic” value is -1.42% (inactive).
Still for that read-out and setting: as for `CCOC(=O)CC(=O)CCl`, the figure is -0.409% (inactive).
Same read-out and setting: as for `CN(C)c1ccc(N=Nc2ccccc2)cc1`, the figure is -15.1% (inactive); as for `NNC(=O)c1ccccc1`, -2.73% (inactive); as for `CCCCOP(=O)(CCCC)OCCCC`, 3.95% (inactive).
Take `CN(C)C1CSSSC1`: the “activity change, negative = cytotoxic” value is 1.59% (inactive).
Consider `CCCCCCCCCCCCCN1CC(C)OC(C)C1` (stereo not given), for which the “activity change, negative = cytotoxic” value was 1.89% (inactive).
With `NC(=O)CCl`, the “activity change, negative = cytotoxic” value is -3.4% (inactive).
On the same count and under the same terms, for `O=[N+]([O-])c1c2ccccc2cc2ccccc12` the value was 5.03% (inactive); for `Cc1ccc(C(=O)Cl)cc1`, 0.403% (inactive).
For the compound `CCOP(=S)(OCC)OC(Cl)C(Cl)(Cl)Cl` (stereo not given), the “activity change, negative = cytotoxic” value was -0.831% (inactive).
Still for that read-out and setting: as for `CC(C)CC(C)N` (stereo not given), the figure is 0.57% (inactive).
The same measure, in the same setting: for `CCSC(C)CC1CC(=O)C(/C(CC)=N/OC/C=C/Cl)=C(O)C1` (stereo not given) the value was -8.28% [at 35.3 µM] (inactive).
As to `CCCCCCCCCCCCCCCCCCn1cc[n+](C)c1`, the Potency was 24.4 µM (active).
As for `CC(C)(COCC1CO1)COCC1CO1` (stereo not given), the “activity change, negative = cytotoxic” value was 11% (inactive).
In the case of `N#C/C=C/c1ccccc1`, the “activity change, negative = cytotoxic” value was -1.88% (inactive).
Still for that read-out and setting: for `CCOP(=S)(OCC)SCS(=O)(=O)CC` the value was -5.09% (inactive); for `Nc1ccccc1C(=O)Oc1ccc2ccccc2c1`, -5.82% (inactive); for `Nc1ccccc1C(=O)OC/C=C/c1ccccc1`, -9.49% (inactive).
Same read-out and setting: as for `CCN`, the figure is 1.99% (inactive); as for `CC(C)CCCCCOC(=O)c1ccccc1C(=O)OCCCCCC(C)C`, -10.2% (inactive).
Turning to `N#CCCC(Br)(C#N)CBr` (stereo not given), the Potency is 34.7 µM (active).
For `CC(C)(C)c1cc([N+](=O)[O-])cc(C(C)(C)C)c1O`, the “activity change, negative = cytotoxic” value was -27.6% (inactive).
For `CN(C)C(=S)[S-].CN(C)C(=S)[S-].[Cu+2]`, the Potency was 2.67 µM (active).
As to `CC(C)CBr`, the “activity change, negative = cytotoxic” value was -3.75% (inactive).
Consider `O=c1[nH]c2ccccc2n1CCCN1CCC(n2c(=O)[nH]c3cc(Cl)ccc32)CC1`, for which the “activity change, negative = cytotoxic” value was -17.8% [at 35.3 µM] (inactive).
Take `C[C@]12CC[C@@H]3c4ccc(OC(=O)N(CCCl)CCCl)cc4CC[C@H]3[C@@H]1CC[C@@H]2O`: the “activity change, negative = cytotoxic” value was -3.52% [at 35.3 µM] (inactive).
